A word on the AC50: it is the concentration giving half of the maximal activity seen.

The structures appear in SMILES notation. Records with an inconclusive call do not appear. Active and inactive are the calls of the source. How the source made its calls, unless noted: active means hit-call score of the fitted dose curve at least 0.9, where 1 is the maximum; inactive means score below 0.9.

Assay [1] in a line: ACEA_ER_80hr: ACEA Biosciences xCELLigence Real-Time Cell Analysis on Estrogen Receptor Agonism for Proliferation (AID 2282667; active means hit-call score of the fitted dose curve at least 0.9, where 1 is the maximum). The following applies: T47D proliferation, impedance (xCELLigence), 80 h. In short, it runs like this:
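Real-time electrical impedance tracked growth of the human breast line T47D, with the 80 h post-dosing value used. Dosing spanned eight 1:4 steps down from a 100 uM final top concentration, run in duplicate.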

The nature of assay [2]: ATG_CRE_CIS: Attagene CIS-FACTORIAL HepG2 Assay for human cAMP Responsive Element (CRE) binding protein 3 (AID 2282926). Particulars: HepG2 CRE cis-reporter, Attagene multiplexed mRNA; actives raise or lower the signal. A digest of the protocol:
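Assay format: transient reporter transfection of HepG2, 24 h treatment, total RNA isolation with DNase I step. Reporter abundance read by fluorescence after PCR and capillary separation; DMSO-normalised gain or loss fitting.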

The target in assay [3] is CCAAT/enhancer-binding protein beta (Homo sapiens) (UniProt P17676). The experiment in a line: ATG_C_EBP_CIS: Attagene CIS-FACTORIAL HepG2 Assay for human CCAAT/Enhancer Binding Protein (C/EBP) beta (AID 2282927). Particulars: HepG2 Attagene cis-factorial transcription factor reporter; actives raise or lower the signal. A digest of the protocol: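 Changes in reporter mRNA, rather than exogenous chimeric receptor activity, reflect native C/EBP signalling in transfected HepG2 cells dosed for 24 h; transcripts are detected by RT-PCR and capillary electrophoresis.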

Assay [4] is described as follows: ATG_CMV_CIS: Attagene CIS-FACTORIAL HepG2 Assay for human CMV (Internal Marker) (AID 2282928).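 Further: endpoint acts as a background internal control marker rather than a target.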 The following applies: HepG2 CMV promoter reporter, transcription factor profiling; actives raise or lower the signal. A digest of the protocol:
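Reporter transcripts from transfected HepG2 cells are isolated after 24 h of chemical dosing, reverse-transcribed and amplified. Fragments labeled with 6-FAM are cut with HpaI and quantified by capillary electrophoresis; DMSO defines baseline.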

Assay [5] is described as follows: ATG_DR4_LXR_CIS: Attagene CIS-FACTORIAL HepG2 Assay for human Liver X Receptor (LXR), DR4 submotif (AID 2282929). Particulars: HepG2 Attagene DR4 cis-reporter, mRNA transcription; actives raise or lower the signal. In short, it runs like this:
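Measures endogenous transcription factor activity via a DR4-driven reporter transcript in human HepG2 cells. Compounds incubated 24 h; mRNA quantified by RT-PCR and capillary electrophoresis, analysed as gain or loss of signal versus DMSO.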

Assay [6] addresses Aryl hydrocarbon receptor (Homo sapiens) (UniProt P35869). The experiment in a line: ATG_Ahr_CIS: Attagene CIS-FACTORIAL HepG2 Assay for human Aryl Hydrocarbon Receptor (Ahr) (AID 2282930). Particulars: HepG2 AhR cis-factorial reporter transcription; actives raise or lower the signal. A digest of the protocol:
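HepG2, transient MRTU (cis) transfection, 24 h exposure. RNA → cDNA → PCR → 6-FAM primer extension → HpaI 2 h 37 C → CE. Fit: bidirectional, DMSO baseline.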

Assay [7] is described as follows: ATG_AP_2_CIS: Attagene CIS-FACTORIAL HepG2 Assay for human Activator Protein 2 (AP-2) (AID 2282932). Particulars: HepG2 AP-2 cis-reporter, Attagene transcription factor profiling; actives raise or lower the signal. In short, it runs like this: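 Transiently transfected HepG2 cells are exposed to chemical for 24 h. Reporter transcripts are then measured as fluorescence following RT-PCR and capillary separation, and gain- or loss-of-signal is fitted relative to DMSO.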

Assay [8] is described as follows: ATG_BRE_CIS: Attagene CIS-FACTORIAL HepG2 Assay for human Bone Morphogenetic Protein (BMP) Response Element (BRE) (AID 2282933). The following applies: HepG2 BMP response element reporter, Attagene transcription factor profiling; actives raise or lower the signal. A digest of the protocol: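 HepG2 cells transiently transfected with multiplexed cis-element reporter units were dosed with chemical for 24 h. Reporter mRNA was measured by RT-PCR with fluorescent labelling, HpaI digestion and capillary electrophoresis; bidirectional fitting relative to DMSO.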

For assay [9], the target named is Retinoic acid receptor alpha (Homo sapiens) (UniProt P10276). Description: ATG_DR5_RAR_CIS: Attagene CIS-FACTORIAL HepG2 Assay for human Retinoic Acid Receptor Alpha (RARE), DR5 submotif (AID 2282934). The following applies: HepG2 Attagene cis-factorial RARE DR5 reporter, mRNA; actives raise or lower the signal. A digest of the protocol:
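HepG2, transient cis-reporter transfection, 24 h exposure. mRNA readout: RT-PCR, FAM label, HpaI cut, capillary electrophoresis. DMSO baseline, gain/loss fitting.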

For assay [10], the target named is Transcription factor E2F1 (Homo sapiens) (UniProt Q01094). The experiment in a line: ATG_E2F_CIS: Attagene CIS-FACTORIAL HepG2 Assay for human E2F Transcription Factor 1 (AID 2282935). Particulars: HepG2 Attagene cis-reporter, E2F reporter RNA transcripts; actives raise or lower the signal. A digest of the protocol:
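Fluorescent RT-PCR products, digested with HpaI for 2 h at 37 C, are separated by capillary electrophoresis. Source RNA comes from transfected HepG2 cultures treated for 24 h.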

Assay [11] is described as follows: ATG_E_Box_CIS: Attagene CIS-FACTORIAL HepG2 Assay for human Enhancer Box (E-box) (AID 2282936). Particulars: HepG2 E-box cis-reporter transcription, actives raise or lower the signal. In short, it runs like this: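 Fluorescent reporter fragments separated by capillary electrophoresis gave the signal; mRNA came from HepG2 cells transfected with cis-element reporters and treated 24 h. Curves fitted bidirectionally relative to DMSO controls.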

Assay [12] can be described thus: ATG_M_61_CIS: Attagene CIS-FACTORIAL HepG2 Assay for M61 Transcription Factor (Internal Marker) (AID 2282937). The following applies: HepG2 Attagene CIS-FACTORIAL M61 internal marker reporter; actives raise or lower the signal. In short, it runs like this: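 Fluorescence from labelled cDNA fragments, separated by capillary electrophoresis, quantifies reporter induction. HepG2 cells bearing transiently transfected cis-promoter MRTUs were incubated with test chemical for 24 h; DMSO defined baseline for gain/loss fitting.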

The nature of assay [13]: ATG_EGR_CIS: Attagene CIS-FACTORIAL HepG2 Assay for human Early Growth Response 1 (EGR1) (AID 2282938). The following applies: HepG2 Attagene CIS-FACTORIAL EGR reporter mRNA; actives raise or lower the signal. In short, it runs like this:
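Cell-based multiplex transcription assay: HepG2 carrying transfected cis-element reporter units, 24 h chemical treatment. Fluorescence from capillary electrophoresis of RT-PCR products gives mRNA levels; fitting is bidirectional relative to DMSO.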

The nature of assay [14]: ATG_M_19_CIS: Attagene CIS-FACTORIAL HepG2 Assay for M19 Transcription Factor (Internal Marker) (AID 2282939). The following applies: HepG2 Attagene CIS-FACTORIAL M19 internal marker reporter; actives raise or lower the signal. In short, it runs like this: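 HepG2 cells transiently transfected with cis-regulated multiple reporter transcription units were dosed for 24 h; reporter mRNA was quantified by RT-PCR, 6-FAM primer-extension labelling, HpaI digestion and capillary electrophoresis, with bidirectional fitting against DMSO baseline.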

Assay [15] can be described thus: ATG_ERE_CIS: Attagene CIS-FACTORIAL HepG2 Assay for Estrogen Response Element (ERE) (AID 2282940). The following applies: HepG2 ERE cis-reporter, Attagene RNA transcript; actives raise or lower the signal. In short, it runs like this: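 HepG2 cells transiently transfected with cis-promoter-driven multiplexed reporter transcription units report endogenous TF activity. After 24 h compound exposure, reporter mRNA is quantified by RT-PCR with capillary electrophoresis fluorescence; bidirectional fitting versus DMSO baseline.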

Assay [16] in a line: ATG_Ets_CIS: Attagene CIS-FACTORIAL HepG2 Assay for human Erythroblast Transformation Specific (ETS) (AID 2282941). Particulars: HepG2 ETS cis-reporter transcription, actives raise or lower the signal. A digest of the protocol:
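Bidirectional fit versus DMSO of reporter mRNA signal, detected by RT-PCR and capillary electrophoresis in HepG2 cells transiently transfected with cis-element reporters and dosed 24 h.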

The target of assay [17] is Hepatocyte nuclear factor 3-beta (Homo sapiens) (UniProt Q9Y261). The experiment in a line: ATG_FoxA2_CIS: Attagene CIS-FACTORIAL HepG2 Assay for human Forkhead box A2 (FOXA2) (AID 2282942). Particulars: HepG2 cis-reporter transcription factor activity, 24 h; actives raise or lower the signal. In short, it runs like this: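 In transiently transfected human HepG2 cells, promoter-driven reporter mRNA levels after 24 h chemical exposure are determined via RT-PCR with capillary electrophoresis. DMSO serves as baseline for bidirectional fitting.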

The nature of assay [18]: ATG_FoxO_CIS: Attagene CIS-FACTORIAL HepG2 Assay for human Forkhead box O (FoxO) (AID 2282943). The following applies: HepG2 Attagene cis-reporter, FoxO element, mRNA; actives raise or lower the signal. In short, it runs like this:
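Human hepatoma HepG2 cells carry transiently introduced reporter transcription units controlled by cis promoter elements. Chemical treatment lasted 24 h, and mRNA signal was compared with DMSO.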

The nature of assay [19]: ATG_GATA_CIS: Attagene CIS-FACTORIAL HepG2 Assay for human GATA Binding Protein (AID 2282944). Particulars: HepG2 GATA cis-element reporter, Attagene multiplex mRNA; actives raise or lower the signal. A digest of the protocol: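 HepG2 cells transiently transfected with multiplexed cis-element reporter units reflecting endogenous transcription factor activity; reporter mRNA measured after 24 h dosing by RT-PCR, 6-FAM labeling, HpaI digestion and capillary electrophoresis. Bidirectional fitting versus DMSO baseline.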

The nature of assay [20]: ATG_AP_1_CIS: Attagene CIS-FACTORIAL HepG2 Assay for human Activator Protein 1 (AP-1) (AID 2282931). The following applies: HepG2 Attagene cis-factorial AP-1 reporter mRNA; actives raise or lower the signal. A digest of the protocol:
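Bidirectional concentration-response fitting against DMSO controls. Underlying signal: reporter mRNA from cis-promoter constructs in transiently transfected HepG2, measured after 24 h by RT-PCR and capillary electrophoresis.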

Hepatocyte nuclear factor 3-beta (Homo sapiens), sequence (Q9Y261 whole entry, looked up): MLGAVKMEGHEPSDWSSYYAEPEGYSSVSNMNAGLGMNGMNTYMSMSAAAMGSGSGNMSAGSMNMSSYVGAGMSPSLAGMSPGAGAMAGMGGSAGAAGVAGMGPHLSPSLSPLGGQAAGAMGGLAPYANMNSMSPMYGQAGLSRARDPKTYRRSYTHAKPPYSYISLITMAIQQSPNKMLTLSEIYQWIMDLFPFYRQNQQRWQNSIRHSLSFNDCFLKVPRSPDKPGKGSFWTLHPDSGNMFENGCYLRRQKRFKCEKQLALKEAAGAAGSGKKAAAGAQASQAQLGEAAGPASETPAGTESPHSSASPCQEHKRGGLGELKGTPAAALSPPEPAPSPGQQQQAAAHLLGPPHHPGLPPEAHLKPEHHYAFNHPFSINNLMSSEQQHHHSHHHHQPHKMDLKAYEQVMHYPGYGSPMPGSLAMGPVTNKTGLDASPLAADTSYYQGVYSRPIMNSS
Aryl hydrocarbon receptor (Homo sapiens), sequence (P35869 whole entry, looked up): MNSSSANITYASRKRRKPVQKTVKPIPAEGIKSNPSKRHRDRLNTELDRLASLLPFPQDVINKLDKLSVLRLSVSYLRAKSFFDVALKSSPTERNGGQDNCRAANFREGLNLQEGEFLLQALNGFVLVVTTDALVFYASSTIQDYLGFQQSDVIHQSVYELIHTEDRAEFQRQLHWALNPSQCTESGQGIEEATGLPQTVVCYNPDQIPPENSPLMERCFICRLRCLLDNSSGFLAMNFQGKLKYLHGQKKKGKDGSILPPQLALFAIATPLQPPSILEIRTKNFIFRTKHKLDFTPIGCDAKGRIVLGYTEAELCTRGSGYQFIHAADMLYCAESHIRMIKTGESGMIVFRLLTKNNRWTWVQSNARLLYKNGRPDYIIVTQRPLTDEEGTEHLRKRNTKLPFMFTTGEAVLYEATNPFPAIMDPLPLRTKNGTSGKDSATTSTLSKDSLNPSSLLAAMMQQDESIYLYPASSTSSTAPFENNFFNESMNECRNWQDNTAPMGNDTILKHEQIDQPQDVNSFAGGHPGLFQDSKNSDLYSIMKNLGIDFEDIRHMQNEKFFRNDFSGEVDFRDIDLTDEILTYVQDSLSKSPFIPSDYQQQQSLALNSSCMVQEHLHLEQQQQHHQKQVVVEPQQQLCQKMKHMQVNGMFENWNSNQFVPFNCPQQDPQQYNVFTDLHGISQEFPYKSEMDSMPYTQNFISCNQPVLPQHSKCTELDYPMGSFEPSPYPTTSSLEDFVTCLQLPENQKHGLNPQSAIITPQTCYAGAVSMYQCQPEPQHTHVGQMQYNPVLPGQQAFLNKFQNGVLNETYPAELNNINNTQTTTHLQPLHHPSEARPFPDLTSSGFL
Transcription factor E2F1 (Homo sapiens), sequence (Q01094 whole entry, looked up): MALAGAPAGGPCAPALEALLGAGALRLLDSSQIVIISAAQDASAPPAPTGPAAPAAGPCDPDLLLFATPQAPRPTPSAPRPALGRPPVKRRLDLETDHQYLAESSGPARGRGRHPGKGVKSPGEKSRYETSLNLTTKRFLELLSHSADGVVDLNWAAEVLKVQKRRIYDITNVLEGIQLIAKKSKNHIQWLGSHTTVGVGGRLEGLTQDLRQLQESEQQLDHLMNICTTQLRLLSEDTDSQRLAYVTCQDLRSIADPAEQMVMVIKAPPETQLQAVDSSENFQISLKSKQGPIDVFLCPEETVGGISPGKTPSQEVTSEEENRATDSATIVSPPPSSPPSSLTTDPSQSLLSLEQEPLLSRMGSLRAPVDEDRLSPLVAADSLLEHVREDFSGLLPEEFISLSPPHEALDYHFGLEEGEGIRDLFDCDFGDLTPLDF
CCAAT/enhancer-binding protein beta (Homo sapiens), sequence (P17676 whole entry, looked up): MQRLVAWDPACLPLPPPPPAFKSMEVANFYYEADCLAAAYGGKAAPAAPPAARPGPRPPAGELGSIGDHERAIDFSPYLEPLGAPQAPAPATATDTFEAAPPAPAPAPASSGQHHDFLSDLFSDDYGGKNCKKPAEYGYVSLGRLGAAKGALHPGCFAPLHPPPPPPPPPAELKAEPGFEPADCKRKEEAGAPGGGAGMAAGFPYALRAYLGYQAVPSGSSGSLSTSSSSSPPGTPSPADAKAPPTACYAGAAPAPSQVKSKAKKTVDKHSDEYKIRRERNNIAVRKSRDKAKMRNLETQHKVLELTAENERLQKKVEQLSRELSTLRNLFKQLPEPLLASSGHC
Retinoic acid receptor alpha (Homo sapiens), sequence (P10276 whole entry, looked up): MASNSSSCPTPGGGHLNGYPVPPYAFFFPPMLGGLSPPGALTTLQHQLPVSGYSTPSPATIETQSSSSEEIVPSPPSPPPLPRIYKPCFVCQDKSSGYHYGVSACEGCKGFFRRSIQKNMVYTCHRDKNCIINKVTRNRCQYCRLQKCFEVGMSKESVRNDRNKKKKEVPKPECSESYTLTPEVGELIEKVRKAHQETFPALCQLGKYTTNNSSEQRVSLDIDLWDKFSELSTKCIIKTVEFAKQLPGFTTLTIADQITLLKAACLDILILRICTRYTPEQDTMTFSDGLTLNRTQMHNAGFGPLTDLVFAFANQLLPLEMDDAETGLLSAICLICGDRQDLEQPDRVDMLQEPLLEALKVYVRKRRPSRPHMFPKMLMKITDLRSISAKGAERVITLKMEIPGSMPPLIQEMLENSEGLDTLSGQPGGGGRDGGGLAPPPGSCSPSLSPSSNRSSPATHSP

As to `CCCCC/C=C\C/C=C\CCCCCCCC(=O)O`, the compound was classed as inactive in [1], in [2], in [3], in [4], in [7] and in assay [8]. The compound was classed as inactive in assay [9], in [10], in [11], in assay [12], in assay [14] and in assay [15]. Also, the result in assay [16], in assay [17], in assay [18] and in assay [19] was inactive. Further, the AC50 in [5] was 76.9 µM (active); in [6] it was 100 µM (active); in assay [13] it was 72.5 µM (active).

For `O=c1c(O)c(-c2ccc(O)cc2O)oc2cc(O)cc(O)c12`, the AC50 in assay [1] is 47.5 µM (active); in assay [8], 19.3 µM (active); in assay [15] it was 0.65 µM (active). For the same compound, the call in assay [2], in [3], in assay [4], in assay [5], in [6] and in [7] was inactive. Further, the call in [10], in assay [12], in assay [13], in assay [14], in [16] and in [17] was inactive. Further, the compound was called inactive in [18] and in assay [19].

Take `CC(=O)OC1CCCCC1`: the result in assay [1], in [2], in assay [3], in assay [4], in assay [5] and in assay [6] was inactive. The call in [7], in assay [8], in assay [9], in assay [10], in assay [11] and in assay [12] was inactive. Also, the outcome in [13], in assay [14], in [16], in [17], in assay [18] and in assay [19] was inactive.

`Nc1ccc(Cl)c(N)c1`: the compound was called inactive in assay [1], in assay [2], in assay [3], in [4], in assay [5] and in [7]. In addition, the outcome in [10], in [11], in assay [12], in [13], in assay [14] and in [16] was inactive. Moreover, the outcome in [17], in [18] and in assay [19] was inactive. For the same compound, in assay [6], the AC50 was 6.09 µM (active).

For the compound `O=C1CCCCC1C1CCCCC1` (stereo not given), the call in assay [1], in [2], in assay [3], in [4], in assay [5] and in [6] was inactive. The call in assay [7], in assay [9], in assay [10], in [11], in [12] and in assay [13] was inactive. In addition, the result in assay [14], in assay [15], in [17], in assay [18] and in assay [19] was inactive.

In the case of `Nc1ccnc(=O)[nH]1`, the call in assay [1], in [2], in assay [3], in [4], in [5] and in [6] was inactive. The call in [7], in [9], in assay [10], in [11], in [12] and in assay [14] was inactive. Besides, the compound was called inactive in assay [15], in assay [16], in [17], in assay [18] and in assay [19].

Consider `CCCCc1ccc(Cl)cc1`, for which the outcome in [1], in assay [2], in [3], in [4], in [5] and in assay [6] was inactive. For the same compound, the outcome in assay [20], in assay [7], in assay [10], in [11], in [12] and in assay [13] was inactive. The outcome in assay [14], in assay [15], in [16], in assay [17], in assay [18] and in assay [19] was inactive.

As to `CC(C)(c1ccccc1)c1ccc(Nc2ccc(C(C)(C)c3ccccc3)cc2)cc1`, the call in assay [1], in assay [2], in [3], in assay [4], in [5] and in assay [6] was inactive. The call in assay [7], in assay [8], in [9], in assay [10], in [12] and in assay [13] was inactive. Besides, the call in assay [14], in assay [15], in assay [16], in assay [17], in assay [18] and in assay [19] was inactive.

(Values after PubChem BioAssay (EPA / NIEHS).)
